Design in all cases: scale not given: direction of the effect not stated beside the values
Assay [1] concerns the target Protein translocase subunit SecA (Escherichia coli (strain K12)) (UniProt P10408). In words: Assay to Identify E. coli SecA ATPase Inhibitors. In kind it is functional. The note with it: 30 µM.
Assay [2] concerns the target T1, Ubiquitin-activating enzyme e1, putative (Leishmania donovani (strain BPK282A1)) (UniProt E9BSI1).
T1 sequence (whole entry): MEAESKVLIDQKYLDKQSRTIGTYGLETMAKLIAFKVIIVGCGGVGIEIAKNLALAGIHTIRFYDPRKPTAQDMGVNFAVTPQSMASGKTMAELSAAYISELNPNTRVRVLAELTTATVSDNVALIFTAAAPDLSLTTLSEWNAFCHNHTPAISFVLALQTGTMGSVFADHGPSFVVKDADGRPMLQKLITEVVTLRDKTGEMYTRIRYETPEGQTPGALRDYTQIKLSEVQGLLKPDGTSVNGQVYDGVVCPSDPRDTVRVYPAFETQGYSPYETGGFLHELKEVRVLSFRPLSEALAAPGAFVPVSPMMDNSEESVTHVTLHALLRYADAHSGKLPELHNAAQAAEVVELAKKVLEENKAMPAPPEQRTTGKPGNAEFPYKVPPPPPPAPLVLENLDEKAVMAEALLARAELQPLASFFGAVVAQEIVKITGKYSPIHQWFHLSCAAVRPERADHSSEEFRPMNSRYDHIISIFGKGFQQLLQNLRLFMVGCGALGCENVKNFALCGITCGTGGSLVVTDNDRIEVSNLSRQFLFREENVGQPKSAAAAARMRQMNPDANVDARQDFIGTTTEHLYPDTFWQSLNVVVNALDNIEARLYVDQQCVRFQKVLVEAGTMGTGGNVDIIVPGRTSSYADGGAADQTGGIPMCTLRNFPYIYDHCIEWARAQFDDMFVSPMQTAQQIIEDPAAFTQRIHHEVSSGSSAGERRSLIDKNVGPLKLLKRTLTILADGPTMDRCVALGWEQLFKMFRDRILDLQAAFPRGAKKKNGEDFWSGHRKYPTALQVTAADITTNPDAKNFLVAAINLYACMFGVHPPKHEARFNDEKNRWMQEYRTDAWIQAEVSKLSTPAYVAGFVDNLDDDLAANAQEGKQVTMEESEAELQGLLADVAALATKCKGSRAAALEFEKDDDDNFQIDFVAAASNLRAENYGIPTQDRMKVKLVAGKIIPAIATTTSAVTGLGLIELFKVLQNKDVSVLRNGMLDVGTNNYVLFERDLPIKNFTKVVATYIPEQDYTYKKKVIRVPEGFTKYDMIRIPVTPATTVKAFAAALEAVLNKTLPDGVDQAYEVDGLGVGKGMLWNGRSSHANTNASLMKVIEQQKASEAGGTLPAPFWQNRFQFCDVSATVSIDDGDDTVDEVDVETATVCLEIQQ
As to the kind of experiment: Leishmania donovani Ubiquitin Activating Enzyme (LdE1). To be noted: 30 µM. In kind it is functional.

Assay [3] has as its target AMP-activated protein kinase, AMPK (Homo sapiens) (UniProt P54646+O43741+P54619+Q9UGJ0+Q9Y478+Q13131+Q9UGI9). In words: AMP-dependent Kinase enzyme assay. An in vitro enzyme assay that detects ADP turnover that is directly proportional to AMPK activity. This uses naive AMPK that is activated during the assay with MK-8722. The format is functional. The note with it: 30 µM.

In assay [4] the target is Sialic acid-binding Ig-like lectin 9 (Homo sapiens) (UniProt Q9Y336). As to the kind of experiment: Hs-Siglec9 ALPHAscreen SOP 20170721. The note with it: 10 µM. (Alpha assays give light when donor and acceptor beads are brought close together.)
Sialic acid-binding Ig-like lectin 9 (Homo sapiens), sequence (Q9Y336 whole entry): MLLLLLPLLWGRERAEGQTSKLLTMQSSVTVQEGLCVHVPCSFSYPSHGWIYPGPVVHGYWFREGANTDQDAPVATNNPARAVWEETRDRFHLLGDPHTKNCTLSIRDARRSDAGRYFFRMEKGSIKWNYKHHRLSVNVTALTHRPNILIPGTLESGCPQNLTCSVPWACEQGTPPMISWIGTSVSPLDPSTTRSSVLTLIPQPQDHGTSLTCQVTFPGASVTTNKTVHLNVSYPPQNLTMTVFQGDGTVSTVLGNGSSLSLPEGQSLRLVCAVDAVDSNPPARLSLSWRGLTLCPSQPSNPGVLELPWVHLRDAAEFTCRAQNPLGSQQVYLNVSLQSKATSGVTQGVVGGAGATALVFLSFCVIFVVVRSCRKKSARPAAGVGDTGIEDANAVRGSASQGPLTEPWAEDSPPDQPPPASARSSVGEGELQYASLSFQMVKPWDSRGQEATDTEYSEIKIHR
The next assay has as its system Trypanosoma cruzi. As to the kind of experiment: Trypanosoma cruzi phosphomannomutase and mannose-1-phosphate guanylyltransferase assay. In kind it is functional. The note with it: 10 µM.
Assay [5] concerns the target T2, Arginase-2, mitochondrial (Homo sapiens) (UniProt P78540).
T2 sequence (whole entry): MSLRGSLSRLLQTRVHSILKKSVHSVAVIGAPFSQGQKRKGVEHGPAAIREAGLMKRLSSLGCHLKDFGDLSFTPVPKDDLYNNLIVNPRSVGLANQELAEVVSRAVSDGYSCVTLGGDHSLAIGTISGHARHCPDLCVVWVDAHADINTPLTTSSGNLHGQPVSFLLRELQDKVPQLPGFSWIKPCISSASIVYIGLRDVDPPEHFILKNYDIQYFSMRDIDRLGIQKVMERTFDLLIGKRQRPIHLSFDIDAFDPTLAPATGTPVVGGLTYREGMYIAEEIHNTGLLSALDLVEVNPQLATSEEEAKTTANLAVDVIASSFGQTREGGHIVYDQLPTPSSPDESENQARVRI
As to the kind of experiment: in vitro enzyme assay to detect the production of urea directly proportional to the activity of Arginase II. Note: in the data most compounds retested in dose-response had high values. To be noted: 33.3 µM. The format is functional.

For assay [6], the target named is T3, Proteasome subunit beta (Trypanosoma cruzi) (UniProt O96673).
T3 sequence (whole entry): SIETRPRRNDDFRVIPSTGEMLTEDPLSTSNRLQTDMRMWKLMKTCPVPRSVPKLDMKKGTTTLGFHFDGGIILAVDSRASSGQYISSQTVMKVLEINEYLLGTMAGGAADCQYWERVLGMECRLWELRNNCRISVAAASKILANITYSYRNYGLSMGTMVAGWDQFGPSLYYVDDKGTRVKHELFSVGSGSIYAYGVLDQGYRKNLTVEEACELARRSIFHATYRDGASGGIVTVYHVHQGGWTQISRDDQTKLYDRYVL
In words: Trypanosoma cruzi proteasome chymotrypsin-like activity (TcProtChymo) assay. Note: in the data most compounds retested in dose-response had high values. The format is functional. The note with it: 9.37 µM.

The next assay is filed under the species Homo sapiens. As to the kind of experiment: To identify inhibition of the IFN signalling (Jak-Stat) pathway via expression of an eGFP reporter gene under the control of an IFN-stimulated response element (ISRE) containing MxA promoter. To be noted: 30 µM. In kind it is functional. A general note: A reporter such as luciferase makes a cellular process visible.

Assay [7] has as its target T4, Tyrosyl-tRNA synthetase, putative (Trypanosoma cruzi (strain CL Brener)) (UniProt Q4DSP6).
T4 sequence (whole entry): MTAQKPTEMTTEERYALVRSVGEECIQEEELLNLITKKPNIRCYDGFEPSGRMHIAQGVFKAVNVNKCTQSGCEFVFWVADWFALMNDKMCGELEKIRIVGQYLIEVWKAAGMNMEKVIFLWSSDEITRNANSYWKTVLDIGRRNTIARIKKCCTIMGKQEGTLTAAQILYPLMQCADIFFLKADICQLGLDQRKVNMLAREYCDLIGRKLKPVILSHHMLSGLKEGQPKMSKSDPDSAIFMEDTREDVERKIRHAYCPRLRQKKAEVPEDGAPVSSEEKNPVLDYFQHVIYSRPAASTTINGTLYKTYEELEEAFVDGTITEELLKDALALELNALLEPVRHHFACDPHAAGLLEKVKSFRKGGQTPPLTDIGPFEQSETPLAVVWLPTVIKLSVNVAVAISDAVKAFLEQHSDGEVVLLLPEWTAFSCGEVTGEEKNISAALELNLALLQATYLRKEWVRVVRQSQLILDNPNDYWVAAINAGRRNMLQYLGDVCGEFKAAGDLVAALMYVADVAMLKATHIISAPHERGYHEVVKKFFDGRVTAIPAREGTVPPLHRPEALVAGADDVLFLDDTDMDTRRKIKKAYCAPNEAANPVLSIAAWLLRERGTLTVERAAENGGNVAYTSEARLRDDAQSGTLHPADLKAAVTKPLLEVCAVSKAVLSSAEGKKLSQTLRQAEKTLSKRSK
In words: Trypanosoma cruzi tyrosyl tRNA synthetase (TcYRS) _High Tyrosine SOP. Note: in the data most compounds retested in dose-response had high values. In kind it is functional. To be noted: 30 µM.

The target of assay [8] is T4, Tyrosyl-tRNA synthetase, putative (Trypanosoma cruzi (strain CL Brener)). In words: Trypanosoma cruzi tyrosyl tRNA synthetase (TcYRS) SOP. The format is functional. The note with it: 30 µM.
Assay [9] deals with Chromo domain-containing protein 1 (Saccharomyces cerevisiae (strain ATCC 204508 / S288c) (Baker's yeast)) (UniProt P32657). As to the kind of experiment: ScCHD-1 Enzyme Inhibition Assay. Note: in the data most compounds retested in dose-response had high values. The note with it: 30 µM. In kind it is functional.
Chromo domain-containing protein 1 (Saccharomyces cerevisiae (strain ATCC 204508 / S288c) (Baker's yeast)), sequence (P32657 whole entry, the tested form may be a part): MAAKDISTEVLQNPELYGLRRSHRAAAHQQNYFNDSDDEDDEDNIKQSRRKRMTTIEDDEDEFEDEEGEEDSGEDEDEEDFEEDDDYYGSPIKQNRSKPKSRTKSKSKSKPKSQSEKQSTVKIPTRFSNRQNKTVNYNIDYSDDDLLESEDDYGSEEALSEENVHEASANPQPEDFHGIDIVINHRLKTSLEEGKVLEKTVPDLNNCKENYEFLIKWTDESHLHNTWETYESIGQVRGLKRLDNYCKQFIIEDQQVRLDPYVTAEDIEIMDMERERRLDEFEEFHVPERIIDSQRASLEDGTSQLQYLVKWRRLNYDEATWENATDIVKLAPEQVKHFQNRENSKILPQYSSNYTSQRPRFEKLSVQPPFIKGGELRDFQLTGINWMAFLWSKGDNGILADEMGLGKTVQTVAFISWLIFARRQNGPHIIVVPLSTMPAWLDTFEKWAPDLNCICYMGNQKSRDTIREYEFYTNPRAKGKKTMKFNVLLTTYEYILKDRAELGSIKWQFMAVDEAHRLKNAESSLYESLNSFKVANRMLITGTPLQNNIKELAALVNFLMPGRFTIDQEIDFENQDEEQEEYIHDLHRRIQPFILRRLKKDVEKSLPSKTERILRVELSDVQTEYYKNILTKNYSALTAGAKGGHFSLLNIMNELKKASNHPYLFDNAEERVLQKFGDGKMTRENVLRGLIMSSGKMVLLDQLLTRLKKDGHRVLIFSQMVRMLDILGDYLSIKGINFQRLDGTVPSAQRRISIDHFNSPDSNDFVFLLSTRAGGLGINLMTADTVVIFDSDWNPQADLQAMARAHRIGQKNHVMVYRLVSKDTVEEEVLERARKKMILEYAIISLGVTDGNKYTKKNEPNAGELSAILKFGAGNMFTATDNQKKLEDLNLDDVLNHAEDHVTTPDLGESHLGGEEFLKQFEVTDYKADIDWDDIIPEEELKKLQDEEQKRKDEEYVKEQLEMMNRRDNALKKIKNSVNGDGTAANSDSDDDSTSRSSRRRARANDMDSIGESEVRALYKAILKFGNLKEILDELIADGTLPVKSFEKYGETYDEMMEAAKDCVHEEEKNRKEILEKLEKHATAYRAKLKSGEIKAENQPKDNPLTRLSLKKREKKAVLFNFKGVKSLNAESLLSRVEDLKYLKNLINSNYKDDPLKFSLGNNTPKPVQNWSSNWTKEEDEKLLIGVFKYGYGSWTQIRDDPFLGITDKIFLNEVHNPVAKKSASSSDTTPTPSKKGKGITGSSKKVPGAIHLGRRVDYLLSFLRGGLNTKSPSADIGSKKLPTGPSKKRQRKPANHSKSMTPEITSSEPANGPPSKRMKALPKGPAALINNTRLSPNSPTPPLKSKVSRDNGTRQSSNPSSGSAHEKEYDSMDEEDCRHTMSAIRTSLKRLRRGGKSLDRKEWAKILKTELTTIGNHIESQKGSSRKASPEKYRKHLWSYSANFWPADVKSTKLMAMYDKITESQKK

Each structure is given as a SMILES string. For some of these results: Potency and affinity values are given separately.

Protein translocase subunit SecA (Escherichia coli (strain K12)), sequence (P10408 whole entry): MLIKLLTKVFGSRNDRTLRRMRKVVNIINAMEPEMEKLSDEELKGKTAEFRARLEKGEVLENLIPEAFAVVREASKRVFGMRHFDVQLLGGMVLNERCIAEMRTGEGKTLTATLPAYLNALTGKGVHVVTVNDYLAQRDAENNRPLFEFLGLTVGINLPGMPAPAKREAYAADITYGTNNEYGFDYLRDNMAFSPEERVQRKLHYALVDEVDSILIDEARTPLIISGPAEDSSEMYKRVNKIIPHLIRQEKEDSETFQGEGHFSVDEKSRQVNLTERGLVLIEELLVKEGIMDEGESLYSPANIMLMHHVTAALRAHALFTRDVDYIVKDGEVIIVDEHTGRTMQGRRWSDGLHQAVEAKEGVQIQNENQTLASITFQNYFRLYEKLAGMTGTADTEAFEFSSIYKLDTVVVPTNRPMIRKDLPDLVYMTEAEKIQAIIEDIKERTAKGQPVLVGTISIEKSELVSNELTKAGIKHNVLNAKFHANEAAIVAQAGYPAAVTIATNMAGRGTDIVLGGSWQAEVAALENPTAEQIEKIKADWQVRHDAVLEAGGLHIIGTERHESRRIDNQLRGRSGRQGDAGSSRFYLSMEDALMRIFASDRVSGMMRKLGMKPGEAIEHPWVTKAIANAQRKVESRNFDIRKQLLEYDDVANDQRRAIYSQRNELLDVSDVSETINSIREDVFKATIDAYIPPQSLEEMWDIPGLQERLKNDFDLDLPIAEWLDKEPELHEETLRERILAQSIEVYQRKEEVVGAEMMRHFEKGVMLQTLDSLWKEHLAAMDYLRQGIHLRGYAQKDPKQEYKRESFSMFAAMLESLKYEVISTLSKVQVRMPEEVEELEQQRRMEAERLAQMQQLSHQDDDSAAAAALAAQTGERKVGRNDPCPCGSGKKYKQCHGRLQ

Regarding `Cc1ccc(N2CCC3(CC2)CC(OCC(=O)N(C)C)CO3)nn1` (stereo unspecified), the Percent Effect in assay [1] was -2.67%; in assay [2], 5.41%; in assay [3] it was 1.03%; in assay [4], -1.72%; with Trypanosoma cruzi, -0.684%; in assay [5], 2.23%. In addition, the Percent Effect is 14.9% in assay [6]; -14.6% in the assay listed under Homo sapiens; 2.16% in assay [7]; 12.8% in assay [8]; 2.16% in assay [9].

As to `Cc1cccnc1CNc1cc(N2CCCC2CO)ncn1` (stereo unspecified), the Percent Effect in assay [1] is -2.07%; in assay [2], 2.6%; in [3], -9.88%; in assay [4], 14.4%; in the assay on Trypanosoma cruzi, 2.25%; in assay [5], -3.56%. The Percent Effect in assay [6] was 8.11%; in the assay filed under Homo sapiens, 11.7%; in assay [7] it was 2.91%; in assay [8] it was 9.76%; in [9], -6.83%.

For `O=C(c1ccc[nH]1)N1CCn2cc(CN3CCCC3)nc2C1`, the Percent Effect is -5.65% in assay [1]; 0% in [2]; 7.25% in assay [3]; -0.683% in [4]; -3.35% in the assay on Trypanosoma cruzi; -0.699% in assay [5]. The Percent Effect in assay [6] was 9.07%; in the assay filed under Homo sapiens, 8.62%; in assay [7] it was 1.06%; in assay [8] it was 3.85%; in assay [9], -0.931%.

As to `Cc1ccc2c(n1)N(CCN(C)C)CCN(C(=O)c1ccc[nH]1)C2`, the Percent Effect in [1] is -0.711%; in assay [2], 10.7%; in [3], 6.26%; in [4], -13%; in the assay with Trypanosoma cruzi, -8.07%; in [5] it was 1.63%. For the same compound, the Percent Effect was 18.6% in assay [6]; -6.38% in the assay filed under Homo sapiens; 1.06% in assay [7]; 3.85% in assay [8]; -1.69% in [9].

Turning to `Cc1cccc(COC[C@@H]2CC[C@H]3[C@H](CCN3Cc3ccco3)O2)n1`, the Percent Effect in [1] is -0.0692%; in assay [2], 16.4%; in assay [3] it was -0.44%; in assay [4] it was 9.35%; in the assay with Trypanosoma cruzi, 7.74%; in assay [5], -2.79%. Further, the Percent Effect in assay [6] is 15.2%; in the assay listed under Homo sapiens, -16.7%; in assay [7] it was 5.21%; in assay [8], 13.6%; in [9] it was -7.59%.

With `O=C(NCC1CCOC1)c1csc(-c2cccc(Cl)c2)n1` (stereo unspecified), the Percent Effect in [1] is -3.12%; in assay [2] it was 10.4%; in [3], 3.54%; in assay [4] it was -3.81%; in the assay with Trypanosoma cruzi, -5.24%; in assay [5], 0.712%. The Percent Effect was 8.62% in assay [6]; 25.1% in the assay filed under Homo sapiens; 1.94% in assay [7]; 14.6% in [8]; -5.77% in assay [9].

As for `CC1CCN(Cn2nc(-c3ccc(F)cc3)oc2=O)CC1`, the Percent Effect in [1] was -2.94%; in [2] it was 18.2%; in [3], 4.52%; in assay [4], -5.3%; in the assay with Trypanosoma cruzi it was -7.12%; in [5], 2.13%. Also, the Percent Effect in assay [6] is 6.42%; in the assay filed under Homo sapiens it was 33%; in assay [7], 5.83%; in assay [8], 7.32%; in assay [9], -12.6%.

As for `CN1C(=O)CC(C(=O)O)C12CCN(Cc1ccc(Cl)cc1F)CC2` (stereo unspecified), the Percent Effect in assay [1] was -2.86%; in assay [2], 10.7%; in assay [3], -8%; in assay [4] it was 3.22%; in the assay on Trypanosoma cruzi it was -0.487%; in assay [5] it was 2.6%. For the same compound, the Percent Effect in assay [6] is 10.1%; in the assay listed under Homo sapiens, 10.2%; in assay [7] it was 6.01%; in assay [8], 21%; in assay [9], -6.2%.

As for `Cc1cnn(CC2CCCN2C(=O)CCc2nc3ccccc3[nH]2)c1` (stereo unspecified), the Percent Effect in assay [1] is -4.12%; in assay [2] it was 7.59%; in assay [3] it was -2.81%; in assay [4] it was 11.1%; with Trypanosoma cruzi, 4.82%; in assay [5], 0.38%. For the same compound, the Percent Effect in assay [6] is -3.69%; in the assay listed under Homo sapiens it was -14.8%; in assay [7], 1.48%; in assay [8], 8.86%; in assay [9] it was -1.08%.

With `O=C(NCc1ccccc1F)N1CCC(C2OCCO2)CC1`, the Percent Effect in assay [1] is -3.95%; in assay [2], 7.89%; in assay [3], -0.484%; in assay [4], -1.41%; in the assay with Trypanosoma cruzi it was -5.94%; in [5], -5.92%. In addition, the Percent Effect in assay [6] is 7.19%; in the assay listed under Homo sapiens it was -6.9%; in [7], 4.25%; in [8] it was 7.79%; in [9], -3.04%.

On to `Cc1csc(CNC(=O)NC2CCN(c3ncccn3)CC2)n1`, for which the Percent Effect is -4.13% in assay [1]; 11% in [2]; -4.87% in [3]; 16.2% in assay [4]; 4.37% in the assay with Trypanosoma cruzi; -3.19% in assay [5]. Besides, the Percent Effect in assay [6] is 12.6%; in the assay listed under Homo sapiens, 5.21%; in assay [7], 10.4%; in [8], 25.9%; in [9] it was -3.12%.

The values above are taken from ChEMBL document CHEMBL3988442, “University of Dundee, Small-Polar-MMV Screening Library” (2021).
